Records with an inconclusive call do not appear. A number with no mark means an inactive call. The source made the active and inactive calls. Calls come from the whole dose curve; as a rule, active = well fitted activation curve with a large enough effect in the signal ratio in the repeat runs (not every such curve was filed as active); inconclusive = weak or mixed curves; inactive = flat fitted curve, though single readings scatter; the % refers to the signal ratio.
Test: p53 small molecule agonists, cell-based qHTS assay (AID 1963582)
Details: HCT-116 p53RE-bla reporter, beta-lactamase FRET ratio, 16 h; series mostly up to 66 µM; activation: at the top concentration
Excerpt: National Center for Advancing Translational Sciences [NCATS]
Division of Preclinical Innovation [DPI]
U.S. Environmental Protection Agency [EPA]
National Institutes of Environmental Health Sciences [NIEHS]
National Toxicology Program [NTP]
U.S. Food and Drug Administration [FDA]
p53, a tumor suppressor protein, is activated following cellular insult, including DNA damage and other cellular stresses. The activation of p53 regulates cell fate by inducing DNA repair, cell cycle arrest, apoptosis, or cellular senescence. The activation of p53, therefore, is a good indicator of DNA damage and other cellular stresses. […] The activation of the reporter gene under culture conditions can be detected by fluorescence intensity. This cell line was used to screen the Tox21 10K compound library in a 1536-well plate format and to identify agonists that activate the p53 signaling pathway.
Tox21 Assay Protocol Summary:
The p53RE-bla cells were dispensed at 4,000 cells/5 ul/well in 1536-well black wall/clear bottom plates using a Multidrop dispenser. After the assay plates were incubated at a 37 C/5% CO2 incubator for 5 hours, 23 nL of compounds dissolved in DMSO, positive controls or DMSO only was transferred to the assay plate by a pin tool. The plates were incubated at 37 C for 16 hours. After 1 uL of LiveBLAzerTM B/G FRET substrate was added using a Flying Reagent Dispenser, the plates were incubated at room temperature for 2 hours, and fluorescence intensity was measured by an Envision plate reader.
% is set by controls: 0 for no effect and ±100 for the full control effect; potency is the fitted concentration of half-maximal effect.

Row | Structure (SMILES) | activation | Potency
1 | BrCC(Br)(Br)Br | 1.52% | –
2 | Oc1ccc(C(=C(Cl)Cl)c2ccc(O)cc2)cc1 | 8.11% | –
3 | ClC(Cl)(Cl)Cl | -0.0632% | –
4 | CN(C)C(=O)Nc1cccc(OC(=O)NC(C)(C)C)c1 | 1.26% | –
5 | CN(C)CCCCCCN(C)C | -1.36% | –
6 | CN1C[C@H](CNC(=O)OCc2ccccc2)C[C@@H]2c3cccc4c3c(cn4C)C[C@H]21 | -3.23% [at 30.3 µM] | –
7 | COC(N)=O | -1.89% | –
8 | Clc1ccc(-c2ccccc2)cc1 | 2.92% | –
9 | Oc1ccc2ccc3cccc4ccc1c2c34 | 5.97% | –
10 | Nc1ccc(N=Nc2ccccc2)cc1 | -8.38% | –
11 | Brc1ccccc1 | 0.0334% | –
12 | Oc1ccc2c3c1O[C@H]1[C@@H](O)C=C[C@H]4[C@@H](C2)NCC[C@@]341 | 2.05% | –
13 | COc1ccc(CN2CCNCC2)c(OC)c1OC | -1.55% [at 30.3 µM] | –
14 | CCC(C)c1cc(C(C)(C)C)cc(-n2nc3ccccc3n2)c1O (stereo not given) | 0.466% [at 30.3 µM] | –
15 | CN1CCN(C(=O)O[C@H]2c3nccnc3C(=O)N2c2ccc(Cl)cn2)CC1 | 0.586% [at 30.3 µM] | –
16 | COc1ccc(C(=O)N2CCCC2=O)cc1 | -0.52% [at 30.3 µM] | –
17 | CC(Cc1ccc(C(C)(C)C)cc1)CN1C[C@@H](C)O[C@@H](C)C1 (stereo not given in full) | -3.3% | –
18 | CCOP(=S)(OCC)Oc1ncn(-c2ccccc2)n1 | -1.75% | –
19 | [Cl][Sb]([Cl])[Cl] | 9.97% | –
20 | CC(=O)OC1(c2ccccc2)CCN(CCc2ccccc2)CC1 | -0.301% | –

Row | Structure (SMILES) | activation | Potency
21 | Clc1ccccc1N1CCNCC1 | 0.52% [at 30.3 µM] | –
22 | NCC1(CC(=O)O)CCCCC1 | 1.02% [at 30.3 µM] | –
23 | C[C@]12Cc3cn[nH]c3C[C@@H]1CC[C@@H]1[C@@H]2CC[C@@]2(C)[C@H]1CC[C@]2(C)O | -0.459% [at 30.3 µM] | –
24 | CN(C)S(=O)(=O)N(SC(F)(Cl)Cl)c1ccccc1 | -2.1% | –
25 | CCCCS(=O)(=O)Cl | -2.42% | –
26 | CON(C)C(=O)Nc1ccc(Br)cc1 | 0.113% | –
27 | Oc1ccc2[nH]cc(CCCCN3CC=C(c4ccccc4)CC3)c2c1 | -2.23% [at 30.3 µM] | –
28 | CC(C)CP(=S)(S)CC(C)C | -0.119% | –
29 | Clc1cccc(N2CCNCC2)c1 | 1.13% [at 30.3 µM] | –
30 | O=C(NC(=O)c1c(F)cccc1F)Nc1cc(Cl)c(Oc2ncc(C(F)(F)F)cc2Cl)c(Cl)c1 | – | 17.5 µM (active)
31 | CCOP(=S)(OCC)Oc1nc(Cl)n(C(C)C)n1 | -4.04% | –
32 | CC(C)(Cl)[N+](=O)[O-] | -0.523% | –
33 | O=[N+]([O-])c1ccc2c3c(cccc13)CC2 | 4.78% | –
34 | O=C(O)C(F)(F)C(F)(F)C(F)(F)C(F)(F)C(F)(F)C(F)(F)C(F)(F)C(F)(F)C(F)(F)F | 3.04% | –
35 | ClCCCN1CCN(c2cccc(Cl)c2)CC1 | -1.61% [at 30.3 µM] | –
36 | CCc1cccc(C)c1N(C(=O)CCl)[C@@H](C)COC | 0.0658% | –
37 | CN=CNc1ccc(C)cc1C | -0.435% | –
38 | CCCCN(N=O)C(=N)N[N+](=O)[O-] | – | 37.1 µM (active)
39 | CCN(C(C)=O)c1cccc(-c2ccnc3c(C#N)cnn23)c1 | 0.178% [at 30.3 µM] | –
40 | N#CNC#N | -2.29% | –
